PubChem BioAssay (EPA / NIEHS)
Calls of active or inactive are those of the source. How the source made its calls: active means hit-call score of the fitted dose curve at least 0.9, where 1 is the maximum; inactive means score below 0.9.

assay: ATG_TCF_b_cat_CIS: Attagene CIS-FACTORIAL HepG2 Assay for human T-Cell-Factor with beta-catenin (TCF/b-cat) (AID 2282965); conditions: HepG2 TCF/beta-catenin cis-reporter transcription, actives raise or lower the signal
Protocol: ATG_CIS is a cell-based, multiplexed-readout assay that uses HepG2, a human liver cell line, with measurements taken at 24 hours after chemical dosing in a 24-well plate.ATG_TCF_b_cat_CIS is one of 52 assay component(s) measured or calculated from the ATG_CIS assay. It is designed to make measurements of mRNA induction, a form of inducible reporter, as detected with fluorescence intensity signals by Reverse transcription polymerase chain reaction (RT-PCR) and Capillary electrophoresis technology.Data from the assay component ATG_TCF_b_cat_CIS was analyzed into 1 assay endpoint. This assay endpoint, ATG_TCF_b_cat_CIS, was analyzed with bidirectional fitting relative to DMSO as the negative control and baseline of activity. Using a type of inducible reporter, measures of mRNA for gain or loss-of-signal activity can be used to understand the reporter gene at the transcription factor-level as they relate to the gene TCF7 and TCF7L2 and LEF1 and TCF7L1. Furthermore, this assay endpoint can be referred to as a primary readout, because this assay has produced multiple assay endpoints where this one serves a reporter gene function. To generalize the intended target to other relatable targets, this assay endpoint is annotated to the dna binding intended target family, where the subfamily is HMG box protein.
Human liver HepG2 cells are transiently transfected with multiple reporter transcription units (MRTUs) in 6-well plates using FuGene 6 reagent (Roche; 3 ml FuGene/1 mg DNA). The MRTU constructs are regulated by a cis-regulating element (promoter). […] A major difference between the CIS and TRANS system is that in CIS activities of endogenous TFs are measured, whereas the TRANS assay evaluates changes in activities of exogenous, chimeric NR-Gal4 proteins. […] At the end of 24 hour incubation, total RNA was isolated using TriZol reagent (Invitrogen). The isolated RNA is then reverse-transcribed using oligo(dT) primer and Mo-MLV reverse transcriptase (Invitrogen) with DNAse I (Ambion) treatment for 30 min. The one-tenth of the produced cDNA was amplified by PCR using Taq DNA polymerase (Invitrogen) and two reporter sequence-specific primers. The PCR products were fluorescently labeled by primer extension with 6-arboxyfluorescein (6-FAM) 5'-labeled reporter sequence-specific primer (2 min at 95 C, 20 s at 68 C and 10 min at 72 C) and these products were digested with 5U of HpaI (New England Biolabs) for 2h at 37 C. The fragments were purified using Qiaquick PCR columns (Qiagen), analyzed on an ABI 3130xL genetic analyzer (Applied Biosystems) with peak positions identified by using a set of X-rhodamine (ROX)-labeled MapMarker1000 molecular weight standards (BioVentures). The raw capillary electrophoresis data was processed using Attagraph software (Attagene).

Row | Compound | outcome | AC50
1 | Cc1ccc(S(=O)(=O)O)cc1C | inactive | 
2 | CCOc1cccc(-n2cc(C(=O)N3CCN(c4cc(C(=O)O)c5ccccc5c4)CC3)nc2-c2ccc(C)cc2)c1 |  | 22.3 µM (active)
3 | CCN(C(=O)c1cc(C)cc(OC[C@H](C)Nc2ccncc2)c1)C(C)C | inactive | 
4 | O=C(O)CCN(C1(C(=O)NO)CCCC1)S(=O)(=O)c1ccc(Oc2ccc(F)cc2)cc1 | inactive | 
5 | CCCCCCCCO |  | 20.5 µM (active)
6 | Cc1ccc(N)cc1O | inactive | 
7 | CCOCCO | inactive | 
8 | CC[C@H](C)C(=O)O[C@H]1C[C@@H](C)C=C2C=C[C@H](C)[C@H](CC[C@@H]3C[C@@H](O)CC(=O)O3)[C@H]21 | inactive | 
9 | CCCCC(CC)COC(=O)CCCCCCCCC(=O)OCC(CC)CCCC (stereo not given) | inactive | 
10 | COc1cccc(-c2ccc(/C=C\CN3CCCCCC3)cc2Cl)c1 | inactive | 
11 | CNS(=O)(=O)c1cc(C(=O)N2CCC(CCN3C4CCC3CC(n3c(C)nc5ccccc53)C4)(c3cccc(F)c3)CC2)c(Cl)cc1F (stereo not given) |  | 7.52 µM (active)
12 | COCCOCCOCCOC | inactive | 
13 | COc1ccc(/C=C/S(=O)(=O)NC(=O)c2ccc(C)cc2Cl)cc1 | inactive | 
14 | COc1ccc(-n2nc(C(F)F)cc2-c2ccc(S(C)=O)cc2)cc1 (stereo not given) | inactive | 
15 | C1=CCCC=CCCC=CCC1 | inactive | 
16 | Nc1ccc(Nc2ccccc2)cc1 | inactive | 
17 | CN(C)c1ccc(N=NS(=O)(=O)O)cc1 | inactive | 
18 | Nc1nc2ncc(CNc3ccc(C(=O)N[C@@H](CCC(=O)O)C(=O)O)cc3)nc2c(=O)[nH]1 | inactive | 
19 | CC(C)CCO | inactive | 
20 | CN(C)c1ccc(Cc2ccc(N(C)C)cc2)cc1 | inactive | 

Row | Compound | outcome | AC50
21 | NC(=O)NO | inactive | 
22 | CC(C)c1cccc(C(C)C)c1N1C(=O)c2ccc(O)cc2C1=O |  | 100 µM (active)
23 | CC[C@H]1OC(=O)[C@H](C)[C@@H](O[C@H]2C[C@@](C)(OC)[C@@H](O)[C@H](C)O2)[C@H](C)[C@@H](O[C@@H]2O[C@H](C)C[C@H](N(C)C)[C@H]2O)[C@](C)(O)C[C@@H](C)C(=O)[C@H](C)[C@@H](O)[C@]1(C)O | inactive | 
24 | Cc1[nH]cnc1C[C@H]1CCc2c(C)c3ccccc3n2C1=O |  | 15.8 µM (active)
25 | CCC(C)(C)C(=O)O[C@H]1C[C@@H](C)C=C2C=C[C@H](C)[C@H](CC[C@@H]3C[C@@H](O)CC(=O)O3)[C@H]21 | inactive | 
26 | CC(C)=CCCC(C)CCO (stereo not given) |  | 167 µM (active)
27 | CC1(C)C(=O)N(Br)C(=O)N1Br | inactive | 
28 | O=c1n(CC2CO2)c(=O)n(CC2CO2)c(=O)n1CC1CO1 (stereo not given) | inactive | 
29 | Cn1c(=O)c2c(ncn2C)n(C)c1=O | inactive | 
30 | C[C@](N)(Cc1ccc(O)c(O)c1)C(=O)O | inactive | 
31 | CC(C)(O)c1coc(S(=O)(=O)NC(=O)Nc2c3c(cc4c2CCC4)CCC3)c1 | inactive | 
32 | CCCN(C1CCN(C(=O)C2CCNCC2)CC1)[C@@H]1CCc2ccc(OC)cc2C1 |  | 113 µM (active)
33 | COC(=O)c1c(Cl)c(Cl)c(C(=O)OC)c(Cl)c1Cl | inactive | 
34 | C1N2CN3CN1CN(C2)C3 | inactive | 
35 | CC(=O)c1ccc2c(c1)[C@H](NC(=O)c1ccc(F)cc1)[C@@H](O)C(C)(C)O2 | inactive | 
36 | CC[C@H]1CC[C@H](NCc2cc3c(cc2OC)[C@H]2C[C@H]2C(=O)N3C)[C@H](c2ccccc2)N1 |  | 100 µM (active)
37 | CCCCCCc1ccc(O)cc1O |  | 47.8 µM (active)
38 | O=C(OC[C@H]1O[C@@H](OC(=O)c2cc(O)c(O)c(OC(=O)c3cc(O)c(O)c(O)c3)c2)[C@H](OC(=O)c2cc(O)c(O)c(OC(=O)c3cc(O)c(O)c(O)c3)c2)[C@@H](OC(=O)c2cc(O)c(O)c(OC(=O)c3cc(O)c(O)c(O)c3)c2)[C@@H]1OC(=O)c1cc(O)c(O)c(OC(=O)c2cc(O)c(O)c(O)c2)c1)c1cc(O)c(O)c(OC(=O)c2cc(O)c(O)c(O)c2)c1 | inactive | 
39 | CC(C)CCCCCCCOC(=O)CCCCC(=O)OCCCCCCCC(C)C | inactive | 
40 | CCOC(=O)COc1ccc2c(c1)CC(NCC(O)c1cccc(Cl)c1)CC2 (stereo not given) |  | 33 µM (active)
